Shown are actives, neighbours in structure and some others; about 4.1% of the full set was active somewhere.
DAX1 inh-1 – DAX1 (NR0B1) inhibition, primary screen; HEK293T StAR-luciferase reporter, SF-1/DAX-1 repression relief; inhibition, % at 6.8 µM; 370,000 compounds, 1.1% hits;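 active means inhibition above the mean over all tested compounds plus 3 SD, cut at about 3.6% in these data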;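 further: higher inhibition means more luminescence from relief of DAX-1 repression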
hcDAF-12 act – activators of H. contortus DAF-12 nuclear receptor | 370,000 compounds, 1.4% hits | HEK293 hcDAF-12 lit1-tk-luc reporter, luminescence; 0% DMSO, 100% Δ7-dafachronic acid | activation, % at 6.8 µM;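 active means activation above the mean of all tested compounds plus 3 SD, cut at about 5.5% in these data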
hgDAF-12 ag – activates the H. glycines DAF-12 receptor ligand-binding domain. HEK293 GAL4-hgDAF12 UAS-luciferase reporter, agonist luminescence; normalized to butyrate control. activation, % at 6.8 µM. 370,000 compounds, 1.8% hits. AID 687014;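 active means activation above a cutoff set at the mean of all screened compounds plus 3 SD, cut at about 10% in these data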
ssDAF-12 act – S. stercoralis DAF-12 activation, primary screen; HEK293 ssDAF-12/GRIP1 lit1-tk-luc reporter, luminescence; % of 3 µM dafachronic acid response; activation, % at 6.8 µM; 370,000 compounds, 1% hits;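 active means activation above the mean over all tested compounds plus 3 SD, cut at about 0.9% in these data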
DAX1 inh-2 – inhibits human nuclear receptor DAX1 | HEK293 Gal4-DAX1 luciferase reporter, luminescence | inhibition, % at 6.75 µM | 340,000 compounds, 0.99% hits | AID 504766;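 active means inhibition above the mean over all tested compounds plus 3 SD, cut at about 4.2% in these data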;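 further: inhibition shows as a rise in luminescence from relieved DAX1 repression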
Target sequence (P51843 207-470 limits assumed): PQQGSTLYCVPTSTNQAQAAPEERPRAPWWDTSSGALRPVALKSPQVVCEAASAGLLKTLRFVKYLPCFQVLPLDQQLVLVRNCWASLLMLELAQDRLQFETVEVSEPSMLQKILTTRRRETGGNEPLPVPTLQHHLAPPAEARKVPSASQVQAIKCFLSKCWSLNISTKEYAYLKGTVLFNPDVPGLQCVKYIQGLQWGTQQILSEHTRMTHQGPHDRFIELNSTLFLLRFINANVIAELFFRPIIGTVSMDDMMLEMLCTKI
Hits are given with their value; 0 = inactive; - = no result given.

SMILES	DAX1 inh-1	hcDAF-12 act	hgDAF-12 ag	ssDAF-12 act	DAX1 inh-2
Cc1nc(Nc2ccccc2)sc1C	0	0	0	0	7.2
COC(=O)C1=C(C)N(Cc2ccccc2C(F)(F)F)C(=NCC2CC2)NC1c1ccc(F)cc1 (stereo not given)	0	0	0	0	-
Cc1nc(N2CCOCC2)nc(N2CCC(C)CC2)c1[N+](=O)[O-]	0	0	0	0	0
O=C(COc1ccc(S(=O)(=O)N2CCc3ccccc32)cc1Cl)NCc1ccccn1	0	0	0	0.9	0
Cc1cc(C(=O)Cn2nc(C(=O)O)c3ccccc3c2=O)c(C)n1C1CC1	0	0	0	0	0
CCCCCCCCN1C(=O)[C@@H](CC(=O)NCCc2ccccc2OC)C[C@@]2(C(=O)OC)C1=C[C@H](C(C)(C)C)O[C@@H]2C	0	0	0	0	-
O=C(Nc1ccc2c(c1)OCO2)NC1CCCCN(Cc2cccc(Cl)c2)C1=O (stereo not given)	0	0	0	0	-
CCOc1ccccc1NC(=S)N(CCC(C)C)C1CCN(C(C)=O)CC1	0	0	0	0	4.7
Cn1c(/N=C/c2cc(Cl)ccc2O)nc2ccccc21	0	6.5	0	1.6	-
CSc1nnc(-c2ccccc2Cl)o1	0	0	0	0	0
CCCn1c(C)cc(C(=O)Cn2nnc3ccccc3c2=O)c1C	0	0	11.8	0	0
CCOC(=O)C1=NOC(C(=O)NC2CCCC2)(C(=O)C2CC2)C1 (stereo not given)	0	0	0	0	-
Cn1c(-c2ccc(F)cc2)cnc1SCC(=O)N1CCCCC1	0	0	12	0	0
CCN(CC)c1ccc(NC(=O)c2cncc(Br)c2)cc1	0	0	12.6	0	0
Cc1ccccc1-c1nnc(SCC(=O)N2CCCC2)o1	0	0	11	0	0
CCCOc1ccc(-c2nc(=S)[nH][nH]2)cc1	0	0	0	0	4.5
Cc1ccccc1C(=O)N[C@H](C(=O)N1CCC[C@H]1C(=O)NC1CCCC1)c1ccccc1	0	0	0	0	-
CCC(=O)Nc1ccc(CCC(=O)N2CCCC2)cc1	0	0	0	0	5.5
O=C(N/N=C/c1ccccn1)c1cccs1	0	0	0	1.5	0
O=C(Nc1ccccc1C(=O)NC(Cc1c[nH]c2ccccc12)C(=O)O)c1ccco1 (stereo not given)	0	0	0	1.4	0
O=C(NCc1ccccc1)[C@@H]1CCCN1C(=O)[C@H]1CCCN1C(=O)c1ccc(OC(F)(F)F)cc1	0	0	0	0	-
O=C(Cn1nnc2ccccc2c1=O)N[C@@H](Cc1c[nH]c2ccccc12)C(=O)O	0	0	0	1.0	0
Cc1ccn2cc(-c3cccc(NC(=O)CCC(=O)O)c3)nc2c1	0	0	0	0	0
Cc1ccc(CNC(=O)CSc2ccsc2[N+](=O)[O-])cc1	0	6.5	10.8	0	0
Cn1nccc1C(=O)N/N=C/c1cccnc1	0	0	0	0	4.3
SMILES	DAX1 inh-1	hcDAF-12 act	hgDAF-12 ag	ssDAF-12 act	DAX1 inh-2
CC(C)C[C@H]1COc2cccc(F)c2S(=O)(=O)N1Cc1cn(CC2CCCCC2)nn1	0	0	0	0	-
O=C(CSc1nnc(-c2ccc(Cl)cc2)o1)N1CCOCC1	0	0	11	0	0
Cc1ccccc1OCC(=O)OCC(=O)NCc1ccc2c(c1)OCO2	0	0	0	1.2	0
COC(=O)c1cc2c(c3c4ccccc4n(S(C)(=O)=O)c13)C(=O)N(Cc1ccccc1)C2	0	0	0	2.8	-
C(=NOCc1ccccc1)c1ccncc1	0	0	0	0	0
COc1ccc(S(=O)(=O)NC(C)C(=O)NCc2ccncc2)cc1C (stereo not given)	0	0	0	0	0
CN1C(=O)C[C@@](C#N)(C(=O)NCC(F)(F)F)[C@H]1c1ccccc1	0	0	0	0	-
Cc1ccc(S(=O)(=O)NN/C(=N/S(=O)(=O)c2ccccc2)c2ccccc2)cc1	0	0	0	0	0
CN(C)CCCN(C(=O)c1cc(Cl)sc1Cl)c1nc2cc3c(cc2s1)OCO3	4.1	0	0	0	0
COc1ccccc1CC(=O)c1ccc(OCc2ccccc2)cc1	0	0	0	0	0
O=C(NNC(=O)c1cnccn1)c1ccc(Cl)cc1	0	0	0	0	5.8
COc1ccc(C(=O)CSc2nccn2C)cc1	0	0	12	0	0
Cc1cc(N)n2ncc(-c3ccccc3)c2n1	0	0	11.1	0	0
CCN(CC)CCCNC(=O)CSc1nc2cccnc2n1C	0	0	0	0	-
CCCCNS(=O)(=O)CC1NCc2cc(OC)ccc21 (stereo not given)	0	0	0	0	-
Cc1ccc(CN2CCCCC(NC(=O)Cc3cccs3)C2=O)cc1 (stereo not given)	0	0	0	0	-
Cc1ccn2c(CN3CCOCC3)c(-c3ccccc3)nc2c1	0	0	0	0	0
COc1ccc(-c2csc(N3CCOCC3)n2)cc1OC	0	0	11	0	0
CC(C)(CNC(=O)CCC1CCCC1)CNC(=O)CCC1CCCC1	0	0	0	0	0
CC(=O)C1=CCN(C)CC1	0	0	0	0	-
COC(=O)[C@]12C[C@H](CC(=O)NCc3ccc(C)o3)C(=O)N(Cc3ccc(Cl)cc3Cl)C1=C[C@H](C(C)C)O[C@@H]2C1CC1	0	0	0	0	-
COC(=O)C1CN(Cc2ccccc2)CCS(=O)(=O)N1Cc1cn(Cc2ccc(F)cc2)nn1 (stereo not given)	0	0	0	0	-
O=C1C(=Cc2cccc(F)c2)Cc2ccccc21	0	0	13	0	-
CCCOc1ccc(-c2nnc(-c3ccco3)o2)cc1	3.7	0	11	0	0
Cc1cccc(NC(=S)NNC(=O)c2ccco2)c1	0	0	0	0	0
SMILES	DAX1 inh-1	hcDAF-12 act	hgDAF-12 ag	ssDAF-12 act	DAX1 inh-2
O=C(Nc1ccc2c(c1)OCO2)c1ccc(CO)cc1	4.2	0	0	0	0
COc1ccc([C@H]2OC(=O)C[C@@H]2C(=O)N2CCCCC2)cc1OC	0	0	0	0	-
O=C(Nc1nccs1)C1(C(=O)C2CC2)CC(c2ccccn2)=NO1 (stereo not given)	0	0	0	1.0	-
O=C(NCc1ccccc1)[C@@H]1CCCN1C(=O)[C@H]1CCCN1C(=O)c1ccc(F)cc1F	0	0	0	0	-
COc1ccc(N2C(=O)C3CCCN3C2c2ccc(C)cc2)cc1 (stereo not given)	0	0	0	0	0
Cc1ccc(NC(=O)c2ccc3c(=O)n4c(nc3c2)CCCCC4)nc1	0	0	0	0	0
O=C(NNC(=O)c1cc(-c2ccncc2)nc2ccccc12)c1cccc(Cl)c1	0	0	0	2.6	0
COCCNC(=O)c1cc(-c2cccc(OC)c2)on1	0	0	11	0	0
Clc1cccc(/C=N/Nc2nc(Cl)nc3ccccc23)c1	0	6.6	0	0	0
CC(C(=O)NC1CCCc2ccccc21)N1CCN(c2ccc(F)cc2)CC1 (stereo not given)	0	0	0	0	0
COC(=O)c1cc2c(c3c4cc(OC)ccc4n(C(=O)c4ccccc4)c13)C(=O)N(C1CCCCC1)C2	0	0	0	0	-

Screens as filed in PubChem.
